Screening data: PubChem BioAssay, University of Kansas High Throughput Screening Laboratory
The full list was thinned out, with hits kept by preference.
Pf apPOL block: Pf-apPOL DNA polymerase inhibition. Recombinant Pf-apPOL, molecular beacon fluorescence, 1.5 h. inhibition, % at 10 µM. 210,000 compounds, 0.25% hits. AID 1794808
mHTT CaM bind: mHTT-calmodulin interaction abrogation. P42858. AlphaScreen His-mHTT/GST-CaM binding, luminescence. inhibition, % at 15 µM. 190,000 compounds, 3.6% hits. AID 1671202
A number is an active result; n = inactive; x = no result given. Cut-off read from the data, not from the text of the source: active = inhibition above about 50%; inactive = the rest.

SMILES	Pf apPOL block	mHTT CaM bind
CCOC(=O)CC[C@H]1CC[C@]2(CCCN(C(=O)c3ccno3)C2)O1	n	78.3
COc1ccc(-c2cc(C(F)(F)F)n3nc(C(=O)O)c(Cl)c3n2)cc1	n	64.0
CCOc1ccc(/C=C2N=C(/C=C/c3cccc([N+](=O)[O-])c3)OC\2=O)cc1	n	n
Cc1ccsc1C(=O)N1CCN(c2nc3ccncc3n(C)c2=O)CC1	n	n
O=C(CCSc1ccccc1)N1CCN(c2ccc3nnc(C4CC4)n3n2)CC1	n	n
N#Cc1cccc(NC(=O)CSc2nc3c(c(=O)[nH]2)CN(Cc2ccccc2)CC3)c1	n	54
Fc1cccc(F)c1-c1nc(-c2ccc3nncn3c2)no1	n	n
COc1ccc([C@H]2C[C@H](O)[C@@H](n3cc(COC(=O)c4ccccc4)nn3)CN2CC2CCCCC2)cc1	n	69
CCN(CC)CCN1C(=O)C(=O)c2cc(C)ccc21	n	n
Oc1c(C(c2ccncc2)N2CCOCC2)ccc2cccnc12 (centres undefined)	n	100
CC1(C)CC(=O)C2=C(C1)N=C1c3ccccc3C(=O)C1C2c1ccccc1Cl (centres undefined)	n	n
Cc1ccc(C)c(N2CCC(C(=O)Nc3cccc(C(F)(F)F)c3)C2=O)c1 (centres undefined)	n	79
Cc1ccccc1-n1nc2c(c1NC(=O)c1ccc([N+](=O)[O-])cc1)CSC2	n	84
Cc1cc(C2C(C#N)=C(N)N(c3cccnc3)C3=C2C(=O)CC(c2ccccc2)C3)c(C)s1 (centres undefined)	n	58
CN(C)CCCNCc1ccc2c(c1)n(C)c(=O)n2C	n	n
CCCCCCN1C[C@H](n2cc(C3CC3)nn2)[C@@H](O)C[C@@H]1c1ccc(OC)cc1	n	98
CCOc1ccc2c(c1)OC(=Cc1ccccc1O)C2=O	n	n
COc1ccc(N)cc1-n1c(C)ccc1C	n	76
O=C(Nc1nc2c(s1)CCCC2)c1ccc(-n2cccn2)nn1	n	n
CCC(CC)C(=O)N1CCN(c2nc3c(s2)c(C)nn3-c2ccccc2)CC1	n	n
Cc1ccc(NC(=O)CCN2CCN(C/C=C/c3ccccc3)CC2)cc1	n	n
COc1cc(O)c(CN2CCCC2)c2oc(-c3ccccc3)cc(=O)c12	n	n
COc1ccccc1NC(=O)O[C@H]1CCC12CCCCC2	n	n
O=C(O)C1C2C=CC(C2)C1C(=O)Nc1cccnc1 (centres undefined)	n	n
COc1cccc(C2C3=C(CC(C)(C)CC3=O)NC3=C2C(=O)c2ccccc23)c1 (centres undefined)	n	58.0
SMILES	Pf apPOL block	mHTT CaM bind
COc1ccc(-c2cc([C@H]3[C@@H]4C=CCC[C@@]4(C)C(=O)N3Cc3ccccc3)ccc2F)cc1OC	n	n
O=C(Nc1c2c(nn1-c1ccc([N+](=O)[O-])cc1)CSC2)c1ccc([N+](=O)[O-])cc1	n	n
CNC(=O)N1CCCC(c2cccc(C(=O)N3CCN(c4ccccc4Cl)CC3)c2)C1 (centres undefined)	n	n
COc1ccc(/C=C2/C(=O)N(c3ccc(Cl)c(Cl)c3)N=C2C)cc1[N+](=O)[O-]	n	n
CN1CCN(C2=NC(=O)/C(=C/c3ccccc3)S2)CC1	n	n
CS(=O)(=O)c1ccc(Cc2nnc(NC(=O)C3CCCC3)o2)cc1	n	n
COc1ccc(-c2c3c(=O)n(C)c(=O)n(C)c3cn2-c2cc(C)c(C)cc2N)cc1	67.5	n
COc1ccc(C(=O)Oc2ccc3c(=O)c(-c4ccc(OC)c(OC)c4)c(C)oc3c2)cc1OC	n	n
Cc1ccc2ccc(C(Nc3ccccn3)c3ccc(O)cc3)c(O)c2n1 (centres undefined)	n	93.1
O=C(Nc1cccc(F)c1)C1CCCN(C(=O)c2ccccc2F)C1 (centres undefined)	n	n
N#CC1=C(N)N(c2ncn[nH]2)C2=C(C(=O)CC(c3ccccc3)C2)C1c1ccccc1C(F)(F)F (centres undefined)	n	n
Cc1ccccc1CC(=O)Nc1nnc(C2CC(=O)N(c3ccccc3)C2)o1 (centres undefined)	n	50
Cc1ccc2[nH]cc(CCN3CC(C(=O)Nc4ccc(C(N)=O)cc4)CC3=O)c2c1 (centres undefined)	n	n
O=C(NCc1ccc(F)cc1F)c1ccc(NC(=O)C2CC2)cc1N1CCOCC1	n	n
COc1ccc(-c2oc(N=CN3CCCCCC3)c(C#N)c2-c2ccc(OC)cc2)cc1	n	n
O=C(Nc1ccccn1)c1nc(-c2ccc(Cl)cc2)n2c1CCCCC2	n	n
O=C(CCS(=O)(=O)c1cccc2nsnc12)Nc1ccc2c(c1)OCCO2	n	n
O=c1[nH]c(O)c(C=C2C=Nc3ccccc32)[nH]1	n	x
O=C(NCCOc1ccc(-c2ccccn2)nn1)c1cccs1	n	100
CN1CCN(S(=O)(=O)c2cccs2)CC1c1ccc(F)cc1 (centres undefined)	n	n
Cc1ccc2nc(-c3ccc(NC(=O)Cn4cnc5c4c(=O)n(C)c(=O)n5C)cc3)sc2c1	n	n
O=C(Cn1nc(-c2ccc(Cl)cc2)c2ccccc2c1=O)Nc1ccc(Cl)cc1	n	n
COc1cc(OC)c(OC)cc1/C=C(\C#N)C(N)=O	n	n
CCCCOc1ccc(C(=O)Nc2c3c(nn2C(C)(C)C)CS(=O)(=O)C3)cc1	n	n
Cc1ccc2cccc(SCc3nc(N)nc(Nc4ccccc4)n3)c2n1	n	61
CC1=NN(c2nc(-c3ccc(C#N)cc3)cs2)C(=O)C1	n	n
c1ccc(C(Nc2ncnc3c2cnn3-c2ccccc2)c2ccccc2)cc1	n	n
O=C(CCc1csc(NC(=O)c2ccc(F)cc2)n1)Nc1nc(-c2ccco2)cs1	n	58
